# Laboratory results published in the supplement of paper PMC8728848.
# This is one part of a sample in which the strongest signals are shown more often than they occur.
# B1: PX14343B-bfa-546-20-546 (Bacteroides fragilis) (protein)
# chain: CDLERYPLTDLSEETFWNSESNAELALTSLYRGSLTDGVEYNPSDWWSYHGMIMMEHLSDNAFDRRGENNPFFKISSGNLTADNAFIKRYWETSYKRIGYCNRFLVGIQNSSESEKKTRMIAEARFLRATQYFYLASYFKNVPLVENVLTGEEANNVTKTSQADILKWCVTEFTAAAADLPRFSAIPAGEAGRACKQAALAFLGRTCMLQKDWKSGAKAFHDIMELGDNAINANYQELFYPSTGTSNKENIFYIQYLENYLGTGLPQHALSAKDGGWSLVNPAADLYESYEFKDGTPFSYDDPRYDPSNLGKDRDPRLDYTIYYNGAIFMGTEYKMSPDYSAAKKEKLDYTSEASRTGFMMRKYFEESTPINDVQSANGLTPVIRYAEVLLGYLECLVEDNQTITQGILDETINAVRGRASVNMPPVTEVTPAKLREIVRHERRIELAMEGIRYWDIMRWGIAHEVLSQKIWGAPYPGSTQYATTTKEVDPTGNYRWYVGKRAFRNPTDYTWPIPQSEQNINPNLRD
# How the values were obtained:
# Test in all cases: glycan array binding signal (z-score within array); higher = stronger binding
# Conditions in all cases: glycan notation: IUPAC condensed, linker removed
# [1] = biological target: Fuc(a1-2)Gal(b1-3)GalNAc(b1-3)Gal
# How it was run: (§1)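 Negative Z-scores can be read as non-binding. The Z-score is calculated within each array and then averaged across arrays of one protein sequence at different concentrations or buffers and across linkers. Arrays, 3228 in all, were curated from the Consortium for Functional Glycomics database and kept only where the protein sequence was available.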
# [2] = biological target: Fuc(a1-2)Gal(b1-3)GlcNAc(b1-3)[Fuc(a1-2)Gal(b1-3)GlcNAc(b1-6)]GalNAc
# How it was run: as §1
# [3] = biological target: Fuc(a1-2)Gal3S(b1-4)GlcNAc
# How it was run: as §1
# [4] = biological target: Fuc(a1-2)Gal6S(b1-3)GlcNAc
# How it was run: as §1
# [5] = biological target: Fuc(a1-2)Gal6S(b1-3)GlcNAc6S
# How it was run: as §1
# [6] = biological target: Fuc(a1-2)Gal6S(b1-4)Glc6S
# How it was run: as §1
# [7] = biological target: Fuc(a1-2)[Gal(a1-3)]Gal(b1-4)GlcNAc
# How it was run: as §1
# [8] = biological target: Fuc(a1-2)[Gal(a1-3)]Gal(b1-4)[Fuc(a1-3)]Glc
# How it was run: as §1
# [9] = biological target: Fuc(a1-2)[GalNAc(a1-3)]Gal(b1-4)GlcNAc(b1-3)Gal(b1-4)GlcNAc
# How it was run: as §1
# [10] = biological target: Fuc(a1-2)[GalNAc(a1-4)]Gal(b1-4)GlcNAc
# How it was run: as §1
# [11] = biological target: Fuc(a1-3)[Gal(b1-4)]GlcNAc6S
# How it was run: as §1
# [12] = biological target: Gal(a1-3)Gal(b1-4)GlcNAc
# How it was run: as §1
# [13] = biological target: Gal(b1-3)Gal(b1-4)GlcNAc
# How it was run: as §1
# [14] = biological target: Gal(b1-3)GalNAc(a1-3)[Fuc(a1-2)]Gal(b1-4)Glc
# How it was run: as §1
# [15] = biological target: Gal(b1-3)GlcNAc(b1-2)[Gal(b1-3)GlcNAc(b1-6)]Man(a1-6)[Gal(b1-3)GlcNAc(b1-2)Man(a1-3)]Man(b1-4)GlcNAc(b1-4)GlcNAc
# How it was run: as §1
# [16] = biological target: Gal(b1-3)GlcNAc(b1-3)Gal(b1-4)GlcNAc(b1-3)Gal(b1-4)GlcNAc(b1-2)[Gal(b1-3)GlcNAc(b1-3)Gal(b1-4)GlcNAc(b1-3)Gal(b1-4)GlcNAc(b1-6)]Man(a1-6)[Gal(b1-3)GlcNAc(b1-3)Gal(b1-4)GlcNAc(b1-3)Gal(b1-4)GlcNAc(b1-2)Man(a1-3)]Man(b1-4)GlcNAc(b1-4)[Fuc(a1-6)]GlcNAc
# How it was run: as §1
# [17] = biological target: Gal(b1-3)GlcNAc(b1-3)GalNAc
# How it was run: as §1
# [18] = biological target: Gal(b1-4)GlcNAc
# How it was run: as §1
# [19] = biological target: Gal(b1-4)GlcNAc(b1-3)Gal(b1-4)GlcNAc
# How it was run: as §1
# [20] = biological target: Gal(b1-4)GlcNAc(b1-3)Gal(b1-4)GlcNAc(b1-3)Gal(b1-4)GlcNAc
# How it was run: as §1
# [21] = biological target: Gal(b1-4)GlcNAc(b1-3)[Gal(b1-4)GlcNAc(b1-6)]Gal(b1-4)GlcNAc
# How it was run: as §1
# [22] = biological target: Gal6S(b1-3)GlcNAc
# How it was run: as §1
# [23] = biological target: Gal6S(b1-3)GlcNAc6S
# How it was run: as §1
# [24] = biological target: Gal6S(b1-4)Glc
# How it was run: as §1
# [25] = biological target: Gal6S(b1-4)Glc6S
# How it was run: as §1
# [26] = biological target: Gal6S(b1-4)GlcNAc
# How it was run: as §1
# [27] = biological target: Gal6S(b1-4)GlcNAc6S
# How it was run: as §1
# [28] = biological target: GalNAc(b1-3)Gal
# How it was run: as §1
# [29] = biological target: GalNAc3S(b1-4)[Fuc(a1-3)]GlcNAc
# How it was run: as §1
# [30] = biological target: GalNAc6S(b1-4)GlcNAc
# How it was run: as §1
# [31] = biological target: GlcNAc(b1-2)[GlcNAc(b1-4)]Man(a1-3)[GlcNAc(b1-4)][GlcNAc(b1-2)Man(a1-6)]Man(b1-4)GlcNAc(b1-4)GlcNAc
# How it was run: as §1
# [32] = biological target: GlcNAc(b1-3)Gal(b1-4)Glc
# How it was run: as §1
# [33] = biological target: Kdn(a2-3)Gal(b1-4)GlcNAc
# How it was run: as §1
# [34] = biological target: Man(a1-3)[Man(a1-6)]Man(a1-6)[Man(a1-3)]Man(b1-4)GlcNAc(b1-4)GlcNAc
# How it was run: as §1
# [35] = biological target: Neu5Ac(a2-3)Gal(b1-4)GlcNAc
# How it was run: as §1
# [36] = biological target: Neu5Ac(a2-6)Gal(b1-4)Glc
# How it was run: as §1
# [37] = biological target: Neu5Ac(a2-6)Gal(b1-4)GlcNAc(b1-2)Man(a1-3)[Neu5Ac(a2-3)Gal(b1-4)GlcNAc(b1-2)Man(a1-6)]Man(b1-4)GlcNAc(b1-4)GlcNAc
# How it was run: as §1
# [38] = biological target: Neu5Ac(a2-6)Gal(b1-4)GlcNAc(b1-2)Man(a1-6)Man(b1-4)GlcNAc(b1-4)GlcNAc
# How it was run: as §1
# [39] = biological target: Neu5Ac(a2-6)Gal(b1-4)GlcNAc(b1-6)GalNAc
# How it was run: as §1
# [40] = biological target: Neu5Ac(a2-8)Neu5Ac(a2-3)Gal(b1-3)GalNAc(b1-4)[Neu5Ac(a2-3)]Gal(b1-4)Glc
# How it was run: as §1
# [41] = biological target: Neu5Ac(a2-8)Neu5Ac(a2-3)Gal(b1-3)GalNAc(b1-4)[Neu5Ac(a2-8)Neu5Ac(a2-3)]Gal(b1-4)Glc
# How it was run: as §1
# [42] = biological target: Neu5Ac(a2-8)Neu5Ac(a2-3)[GalNAc(b1-4)]Gal(b1-4)Glc
# How it was run: as §1
# [43] = biological target: Neu5Gc(a2-3)Gal(b1-4)GlcNAc
# How it was run: as §1
# [44] = biological target: Neu5Gc(a2-3)Gal(b1-4)GlcNAc(b1-3)Gal(b1-4)GlcNAc(b1-2)Man(a1-3)[Neu5Gc(a2-3)Gal(b1-4)GlcNAc(b1-3)Gal(b1-4)GlcNAc(b1-2)Man(a1-6)]Man(b1-4)GlcNAc(b1-4)GlcNAc
# How it was run: as §1
# [45] = biological target: Neu5Gc(a2-3)Gal(b1-4)[Fuc(a1-3)]GlcNAc
# How it was run: as §1
binder,measurement,setting,value
B1,glycan array binding signal (z-score),[1],-0.117
same,glycan array binding signal (z-score),[2],-0.126
same,glycan array binding signal (z-score),[3],4.47
same,glycan array binding signal (z-score),[4],2.42
same,glycan array binding signal (z-score),[5],6.35
same,glycan array binding signal (z-score),[6],0.709
same,glycan array binding signal (z-score),[7],-0.126
same,glycan array binding signal (z-score),[8],-0.124
same,glycan array binding signal (z-score),[9],-0.126
same,glycan array binding signal (z-score),[10],-0.115
same,glycan array binding signal (z-score),[11],-0.129
same,glycan array binding signal (z-score),[12],-0.122
same,glycan array binding signal (z-score),[13],-0.113
same,glycan array binding signal (z-score),[14],-0.122
same,glycan array binding signal (z-score),[15],-0.117
same,glycan array binding signal (z-score),[16],-0.113
same,glycan array binding signal (z-score),[17],-0.12
same,glycan array binding signal (z-score),[18],-0.128
same,glycan array binding signal (z-score),[19],-0.132
same,glycan array binding signal (z-score),[20],-0.113
same,glycan array binding signal (z-score),[21],-0.123
same,glycan array binding signal (z-score),[22],9.99
same,glycan array binding signal (z-score),[23],6.09
same,glycan array binding signal (z-score),[24],1.73
same,glycan array binding signal (z-score),[25],3.07
same,glycan array binding signal (z-score),[26],9.6
same,glycan array binding signal (z-score),[27],13.3
same,glycan array binding signal (z-score),[28],-0.123
same,glycan array binding signal (z-score),[29],-0.136
same,glycan array binding signal (z-score),[30],10.1
same,glycan array binding signal (z-score),[31],-0.124
same,glycan array binding signal (z-score),[32],-0.13
same,glycan array binding signal (z-score),[33],-0.123
same,glycan array binding signal (z-score),[34],-0.104
same,glycan array binding signal (z-score),[35],-0.121
same,glycan array binding signal (z-score),[36],-0.122
same,glycan array binding signal (z-score),[37],-0.127
same,glycan array binding signal (z-score),[38],-0.119
same,glycan array binding signal (z-score),[39],-0.123
same,glycan array binding signal (z-score),[40],-0.129
same,glycan array binding signal (z-score),[41],-0.12
same,glycan array binding signal (z-score),[42],-0.131
same,glycan array binding signal (z-score),[43],-0.122
same,glycan array binding signal (z-score),[44],-0.129
same,glycan array binding signal (z-score),[45],-0.113
